Results filed as inconclusive are left out. Activity calls are given as the source filed them. The call rests on the fitted dose curve; in most records, active means well fitted inhibition curve with a large enough effect; inconclusive means small, poorly fitted or top-dose-only effect; inactive means no such curve, though single readings can be large or run the other way.
assay: qHTS for Inhibitors of the Aldehyde Dehydrogenase Family (ALDH1A2, ALDH1A3, ALDH2, ALDH3A1) (AID 2061307); details: ALDH inhibition qHTS; series mostly up to 50.3 µM; activity change, negative = inhibition: at the top concentration; further: nearly all actives have a fitted effect of over 50% in size; on Potency: test system not described further here
On the % scale 0 is the no-effect control and ±100 the full control effect; potency means the concentration at half of the fitted maximal effect.

SMILES | Potency | activity change, negative = inhibition
Cn1ccc(=Nc2ccc(NC(=O)c3ccc(N=c4ccn(C)c5ccc([N+](=O)[O-])cc45)cc3)cc2)cc1 | 8.96 µM (active) | –
O=[N+]([O-])c1ccc(NC(=S)N=Nc2c(O)[nH]c3ccccc23)cc1 | 7.12 µM (active) | –
CSc1cc2c(s1)c1cnn(Cc3cccc(N)c3)c(=O)c1n2C | – | 9.91% (inactive)
COCCCNC(=O)c1cc2cc(S(=O)(=O)N(C)C)ccc2n1C | – | -19.3% (inactive)
COc1ccc(-n2c(C)cc(C3=NNC(=NC4CC4)SC3)c2C)cc1 | 4.49 µM (active) | –
Cc1ccc(-c2ocnc2C(=O)N(C)Cc2cccc(C(N)=O)c2)cc1 | – | 0% [at 34.4 µM] (inactive)
c1ccc(Nc2cc(-c3ccoc3)ncn2)cc1 | – | -13% (inactive)
O=C(c1ccco1)N1CCN(Cc2nc3ccccc3c(=O)n2-c2ccccc2Oc2ccccc2)CC1 | – | -23.3% (inactive)
O=C(Nc1cccc(-c2ccc(N3CCOCC3)nn2)c1)Nc1ccccc1C(F)(F)F | – | -15.6% [at 34.4 µM] (inactive)
Oc1ccccc1NCC(O)Cn1ccc2ccccc21 (stereo not drawn) | – | -17.6% (inactive)
O=C(c1ccco1)N1CCN(Cc2nc3ccccc3c(=O)n2-c2ccccc2[N+](=O)[O-])CC1 | – | -18% (inactive)
CC(=O)N1CCC(Nc2ncnc3scc(-c4ccccc4)c23)CC1 | 6.31 µM (active) | –
O=C(CSc1nnc(-c2ccncc2)o1)Nc1ccc2c(c1)OCCO2 | – | -18.4% (inactive)
COc1ccc([N+](=O)[O-])c(S(=O)(=O)c2ccc(C)cc2)n1 | 2.25 µM (active) | –
NCC(=O)Nc1cc(O)cc(-c2nn3c(=O)cc(N4CCNCC4)nc3s2)c1 | – | 0% (inactive)
NCC(=O)Nc1cc(-c2nn3c(=O)cc(N4CCNCC4)nc3s2)ccn1 | – | 5.66% (inactive)
COc1ccc(-n2ccc(C(=O)NC(C)(C)C)n2)cc1 | – | -40.6% [at 34.4 µM] (inactive)
O=C(c1ccco1)N1CCN(Cc2nc3ccccc3c(=O)n2-c2ccccc2C(F)(F)F)CC1 | – | -22.8% (inactive)
Cc1nc(-c2ccc(Cl)s2)sc1C(=O)Nc1ccc(C(N)=O)c(F)c1 | – | -63.1% [at 34.4 µM] (inactive)

SMILES | Potency | activity change, negative = inhibition
Cc1ccc(-c2cc3c(nn2)-c2ccccc2C3=O)cc1 | – | -15.1% (inactive)
COc1cccc(NC(=O)c2cc3c(-c4ccc(Cl)cc4)nn(C)c3s2)c1 | – | -63.2% [at 34.4 µM] (inactive)
CC(C)(C)c1ccccc1-n1c(CN2CCN(C(=O)c3ccco3)CC2)nc2ccccc2c1=O | – | 0% (inactive)
O=C(NCc1ccccc1Cl)c1ccc(-c2nn[nH]n2)cc1 | – | -27.2% [at 34.4 µM] (inactive)
CCc1ccc(NC(=O)Cn2c(=O)n(-c3ccccc3)c(=O)c3ccc(C(=O)NCc4ccc5c(c4)OCO5)cc32)cc1 | – | -22.9% [at 34.4 µM] (inactive)
CC(=O)c1cc2c(cc1NC(=O)c1cnn(-c3ccc(F)cc3F)c1)OCO2 | – | -13.3% [at 34.4 µM] (inactive)
COc1cc(O)c(C(CC(=O)N2CC(C)CC(C)C2)c2ccc(S(=O)(=O)N(C)C)cc2)c(OC)c1 (stereo not drawn) | – | -25.1% (inactive)
COc1ccc(-n2c(C)c(C(=O)c3ccccc3)c3cc(O)ccc32)cc1 | – | 3.6% [at 34.4 µM] (inactive)
O=C(Nc1nncs1)c1ccn(-c2ccc(F)cc2)n1 | – | 0% [at 34.4 µM] (inactive)
Cc1cccc(NC(=O)CSCC(=O)Nc2ccc(F)cc2)c1 | – | -8.39% (inactive)
O=C(c1cnc(N2CCCCC2)c2ccccc12)N1CCN(c2ccccc2)CC1 | – | 2.15% (inactive)
COc1ccc(C(N)=O)cc1NC(=O)c1ccn(-c2ccc(F)cc2)n1 | – | 3% [at 34.4 µM] (inactive)
O=C(c1cnc(N2CCCCC2)c2ccccc12)N1CCN(c2ccc(Cl)cc2)CC1 | – | -3.27% (inactive)
CC1=C[C@@H](CNC(C)C)[C@H](C(C)C)C[C@H]1Cc1nnc(-c2ccncc2)o1 | – | -4.51% (inactive)
O=C(O)c1cc(-c2cccs2)nc2cc(Br)ccc12 | 10.1 µM (active) | –
CCc1cccc(CC)c1-n1c(C)c(C(=O)NC2CC2)cc(-c2nc(-c3ccc(Cl)cc3)cs2)c1=O | – | -11.7% (inactive)
O=C(Nc1ccc(C(=O)N2CCCC2)cc1)c1cccc(Cl)c1 | – | -64.8% [at 34.4 µM] (inactive)
O=C(Nc1ccccc1OC(F)(F)F)c1csc(-c2ccc(F)cc2)n1 | – | -41.5% [at 34.4 µM] (inactive)
CCOc1ccc(CNc2ccc3ccccc3c2)cc1 | 2.83 µM (active) | –

From PubChem BioAssay (NCATS)
